From PubChem BioAssay
This is a sample that favours compounds with a hit; in the whole collection about 3.4% have one here.
Mcl-1 Bim block = inhibitors of Bim-Mcl-1 interaction, human; AID 1009; inhibition, % at 10 µM; Bead-based flow cytometry, Bim peptide-Mcl-1 binding; 190,000 compounds, 0.1% hits; in the data active = inhibition above about 40%;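 also: 0% = no compound tracer wells and 100% = peptide blocker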
14-3-3 Bad PPI = disrupts binding of bovine 14-3-3 zeta to phospho-Bad peptide; 220,000 compounds, 0.71% hits; inhibition, % at 21.7 µM; P63103; TR-FRET 14-3-3zeta/Dy647-pBad peptide displacement, 1 h;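 active = inhibition above about 70%, limit read from the data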;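 also: 0% = full 14-3-3 plus peptide FRET controls and 100% = background without 14-3-3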
eIF4E-4G inh = blocks eIF4E binding to eIF4G | P63073+Q04637 | TR-FRET eIF4E-eIF4GI(517-606) binding, 2 h | inhibition, % at 21.7 µM | 220,000 compounds, 0.37% hits | AID 782;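 also: 0% = full FRET control wells and 100% = background wells lacking eIF4GI fragment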
p47phox inh = inhibitors of human p47phox binding | P14598 | p47phox/p22phox peptide binding, fluorescence polarization, 2 h | inhibition, % at 24.7 µM | 220,000 compounds, 0.53% hits | AID 1274;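 also: 0% = p47phox with labelled peptide and 100% = labelled peptide alone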
Target sequence (P14598 whole entry, looked up): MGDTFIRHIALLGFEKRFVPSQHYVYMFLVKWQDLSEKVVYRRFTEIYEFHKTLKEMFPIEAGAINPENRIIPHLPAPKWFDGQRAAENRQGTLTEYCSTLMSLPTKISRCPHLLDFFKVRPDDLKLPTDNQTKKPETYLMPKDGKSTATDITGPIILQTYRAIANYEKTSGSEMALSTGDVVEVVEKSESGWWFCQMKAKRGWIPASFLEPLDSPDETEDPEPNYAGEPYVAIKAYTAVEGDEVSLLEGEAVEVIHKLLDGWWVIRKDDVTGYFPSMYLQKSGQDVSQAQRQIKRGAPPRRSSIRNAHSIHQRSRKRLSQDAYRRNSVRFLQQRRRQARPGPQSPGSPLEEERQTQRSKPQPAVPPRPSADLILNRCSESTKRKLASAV
Mcl1 Noxa PPI = Mcl-1/Noxa interaction inhibition; Q07820; inhibition, % at 21.7 µM; 220,000 compounds, 1.5% hits; TR-FRET Mcl-1/Noxa peptide binding, 2 h;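 active = compounds that cut the protein-peptide binding signal by more than 50% relative to plate controls in a single-dose test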;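 also: His-tagged Mcl-1 with rhodamine Noxa BH3 peptide and terbium anti-His antibody; 0% = Mcl-1 plus Noxa peptide wells and 100% = peptide-only wells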
Mcl1-Bid inh = disrupts binding of human Mcl-1 to Bid peptide; TR-FRET Mcl-1/Bid-Dy647 peptide binding, 1536-well; inhibition, % at 21.7 µM; 220,000 compounds, 0.97% hits; AID 1021;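 active = compounds that cut the binding signal by more than half at the single screening dose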;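 also: His-tagged Mcl-1 with europium anti-His antibody binding Bid BH3 peptide; 0% = Mcl-1 plus peptide wells and 100% = peptide-only wells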
Numbers without * were called inactive; x = not tested or not shown; + = active, no number; [ ] = dose if it differs, or a comment.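 The calls were made as follows, unless noted: active = inhibition above about 30% (limit read from the data); inactive = the rest.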

SMILES	Mcl-1 Bim block	14-3-3 Bad PPI	eIF4E-4G inh	p47phox inh	Mcl1 Noxa PPI	Mcl1-Bid inh
COc1ccc(Cl)cc1S(=O)(=O)n1nnc2ccccc21	3	46	12	-6	22	-6
Cc1ccc(NC(=O)CSc2nc3ccccc3c(=O)n2CCCN2CCCCC2)cc1Cl	41*	-4	2	-23	-12	-2
Cc1ccc(C)c(NC2=C(Cl)C(=O)OC2OC(=O)c2ccco2)c1 (stereo not given)	-2	-7	-7	4	57*	3
COC(=O)COc1ccc2c(=O)c(-c3ccccc3)coc2c1	x	2	0	-6	-1	-1
O=C(CNCc1ccccn1)Nc1cc(S(=O)(=O)N2CCCCC2)ccc1Cl	1	-15	-1	-16	-14	-27
COC(C[C@@H](O)C[C@H](O)COCc1ccccc1)OC	x	-2	2	-12	-20	-29
COc1ccccc1CCc1nnc(CCC(=O)NC(C)Cc2cccnc2)o1 (stereo not given)	0	0	-1	12	9	83*
C(=N\N1CCN(Cc2cccc3ccccc23)CC1)/c1cccnc1	0	2	-9	2	-9	58*
CCSc1c(C(=O)NC)ccc2c1C(=O)c1ccccc1C2=O	-3	12	7	-3	2	0
O=C1/C(=C/c2ccco2)Oc2c1ccc(O)c2CN1CCCCC1	1	-9	7	-38	54*	-13
CCCc1nc2ccccc2c(NC(=O)CN(CC)CC)c1CC	-5	80*	19	3	26	62*
CC(C)OP(=O)(c1ccc(N(C)C)cc1)C(O)c1cccnc1 (stereo not given)	x	-3	3	2	-1	-32
CCCCCCNC(=O)N[C@H](C(=O)NCCC[C@H]1CN2C(=NC[C@H]2C)N1CCC(c1ccccc1)c1ccccc1)C(C)O (stereo not given in full)	x	1	53*	87*	10	-78
CCN(c1ccc(NC(=O)COC(=O)/C=C/c2cccs2)cc1)C(C)C	-1	2	18	3	84*	-32
CCOc1ccc(NC(=O)C(Cc2ccccc2)N2C(=O)c3cccc4cccc(c34)C2=O)cc1 (stereo not given)	-3	5	2	x	-15	0
O=C(CSc1ncnc2scc(-c3ccccc3)c12)N1CCN(Cc2ccc3c(c2)OCO3)CC1	-4	-15	2	12	61*	-38
O=C(Nc1ccc2oc(-c3cccnc3)nc2c1)c1cc2ccccc2o1	1	-249	-9	-45	31	38
COc1ccc(O)c(CNc2ccccc2F)c1	0	-12	5	-1	15	-39
CC(=O)c1sc(N/N=C\c2cccc(Br)c2)nc1C	-5	-9	-13	-4	51*	-39
O=C(O)CCCCCN1C(=O)/C(=C\c2ccncc2)SC1=S	-3	8	-1	-17	0	-42
COc1ccc(S(=O)(=O)N=C2C=C(C)C(=O)C(C)=C2)cc1	0	72*	4	-9	36	-64
CCc1ccc(S(=O)(=O)/N=C2/C=C(Sc3ncn[nH]3)C(=O)c3ccccc32)cc1	1	84*[fluorescence artefact?]	32*[fluorescence artefact?]	55*	101*	40
Cc1cc(C)c2nc(NC(=O)C3CC(=O)N(Cc4ccco4)C3)sc2c1 (stereo not given)	-1	-4	0	-8	-7	-4
CCCCCCCCCCCCCCCC[n+]1ccc(/C=N/O)cc1	-1	99*[fluorescence artefact?]	70*[fluorescence artefact?]	97*	19	34
CC(=O)c1ccc(NC(=O)C(C)n2c3ccccc3c3nc(=O)cc(C)n32)cc1 (stereo not given)	x	2	-5	-13	-4	97*
SMILES	Mcl-1 Bim block	14-3-3 Bad PPI	eIF4E-4G inh	p47phox inh	Mcl1 Noxa PPI	Mcl1-Bid inh
Cc1cccc(C)c1NC(=O)CN1C(=O)S/C(=C\c2cccn2-c2cccc(C(=O)O)c2)C1=O	0	1	-5	-10	-2	-34
O=C(c1ccco1)N1CCN(C(c2ccc(F)cc2)c2nnnn2Cc2cccs2)CC1 (stereo not given)	-3	90*	7	-11	25	62*
CCCc1cc(=O)[nH]c(SCC(=O)c2c(C)[nH]c3ccccc23)n1	x	-3	4	-10	11	76*
CCOc1ccc(C(=O)Nc2ncccc2Cl)cc1	1	4	4	-3	5	-29
Nc1cc(C(=O)O)c(N)c2c1C(=O)c1ccccc1C2=O	x	6	-6	+	96*	-86
S=C(NC1CCCCC1)N1CCn2cccc2C1c1cccnc1 (stereo not given)	-1	-9	-3	1	63*	-28
O=C(CC(c1ccccc1)(c1ccccc1)c1ccccc1)N[C@@H](Cc1ccccc1)C(=O)O	-1	0	1	-8	19	22
CCCSC1=N/C(=C\c2ccc([N+](=O)[O-])o2)C(=O)S1	1	46	15	-15	79*	6
O=C(N/N=C/c1ccc([N+](=O)[O-])o1)c1cc2c(ccc3ccccc32)o1	3	93*	38*	30*	38	88*
Cc1ccc(C#CC[N+]2(CC#Cc3ccc(C)cc3)CCCCC2)cc1	-9	-6	1	-19	9	-1
Nc1cccc(C(=O)OCC(=O)Nc2cccc3c2C(=O)c2ccccc2C3=O)c1	-2	57	8	14	64*	77*
O=C(COC(=O)c1ccc2c(=O)n3c(nc2c1)CCC3)Nc1ccc(OC(F)F)cc1	1	-1	9	-6	-1	2
O=C(Nc1nnc(-c2ccccc2Cl)o1)c1cc2cc([N+](=O)[O-])ccc2s1	-2	45	8	2	55*	35
C/C(=N\NC(=O)Cn1nc(C)c([N+](=O)[O-])c1C)c1ccco1	x	-3	-4	-14	-10	-9
CCOc1cc(CNCCc2ccc(S(N)(=O)=O)cc2)cc(Cl)c1OCc1ccccc1	-2	9	4	79*	22	18
CN(CCCC[C@H](CNCc1ccc(-c2ccccc2)cc1)N1C[C@H](c2ccccc2)N(CCc2ccc(Cl)c(Cl)c2)C(=O)C1=O)Cc1ccc(-c2ccccc2)cc1	x	22	2	51*	21	61*
CCNc1nc(NCc2ccccc2)nc(SCC(N)=O)n1	-1	3	0	-1	0	-26
O=[N+]([O-])c1cc(Cl)c2cccnc2c1O	0	-16	2	-2	-19	-72
c1ccc(-c2ccccc2OCCOCCN2CCNCC2)cc1	1	27	5	-4	15	14
CCN(Cc1ccccc1)C(=O)c1ccc(Cl)cc1[N+](=O)[O-]	0	-4	-1	-8	11	-11
